Pf growth 48h: inhibits P. falciparum growth in the first generation, 48 h. Potency, µM (series often up to 28.7 µM), most hits filed as inhibitors. 5.9% of 310,000 active. P. falciparum luciferase growth in erythrocytes, 48 h
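In quantitative HTS format, infected erythrocytes bearing luciferase-reporter parasites were treated for a single generation at 37 C. Luminescence after adding detection reagent served as the growth measure.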
SARS PLP yeast: SARS-CoV PLP inhibition in yeast. S. cerevisiae expressing SARS-CoV PLpro, growth rescue. Potency, µM (highest dose often 32.9 µM), most hits filed as activators. 0.19% of 330,000 active. AID 485353; calls by dose curve; further: nearly all actives have a fitted effect of over 55% in size
Shiga toxin inh: Shiga toxin inhibition; 9.2% of 290,000 active; inhibition, % at 38.7 µM; AID 2315; Vero cells, Shiga toxin protein synthesis inhibition reporter; in the data active means inhibition mostly above about 28%, no sharp cut-off; inactive means mostly below about 43%
Pf growth 96h: inhibits malaria parasite growth, 96 h; Potency, µM (highest dose often 28.7 µM), hits mostly inhibitors; 6.9% of 320,000 active; P. falciparum luciferase reporter growth, 96 h; AID 504834
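Luminescence readout: decreased luciferase signal marks inhibited growth of reporter-expressing P. falciparum in infected red cells (2% hematocrit, 0.05% parasitemia final), exposed to compound two generations (96 h, 37 C, 5% CO2).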
AMA1-RON2 inh: inhibitors of Plasmodium falciparum AMA1-RON2 interaction; AlphaScreen AMA1-biotinylated RON2 peptide binding; Potency, µM (titrated, usually from 58.2 µM), actives largely listed as inhibitors; 0.2% of 360,000 active; AID 720542; further: nearly all actives have a fitted effect of over 45% in size
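AMA1 (3D7) with his tag at 25 nM final met compounds first, then biotinylated RON2 peptide at 25 nM; detection used donor plus acceptor beads, 10 µg/mL apiece, read by AlphaScreen after 30 min at room temperature.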
CHX counter: counter-screen hit for Shiga toxin inhibitors, cycloheximide; cell reporter, cycloheximide protein synthesis inhibition counterscreen; max response, %; 12% of 300,000 active; in the data active means max response mostly above about 13%, no sharp cut-off; inactive means mostly below about 14%; further: read at 38.3 µM for the half of the compounds with a filed dose
A number is an active result; i = inactive; ? = inconclusive; nt = no result given; + = active, no number; [ ] = remark or other dose. A selection: hits, their analogues and other compounds. The true share with any hit is near 19%. Unless noted, the call rests on the fitted dose curve; in most records, active means well fitted curve in the direction sought with a large enough effect; inconclusive means small, poorly fitted or top-dose-only effect, or another doubt; inactive means no such curve, though single readings can be large; an effect the other way counts as inactive or inconclusive.

SMILES | Pf growth 48h | SARS PLP yeast | Shiga toxin inh | Pf growth 96h | AMA1-RON2 inh | CHX counter
COc1cc2cc(C(c3nnnn3C3CCCC3)N(C)C3CCCCC3)c(=O)[nH]c2cc1OC (stereo not drawn) | ? | i | i | ? | i | i
O=C(O)c1ccc(N/N=C/c2ccc(-c3ccc(Br)cc3)o2)cc1 | i | i | 39 | i | i | 27
Cc1ccc2c(Cl)c(C(=O)Nc3cc(C)on3)sc2c1 | nt | i | 77.7 | i | i | 31.4
O=C1c2ccccc2C(=O)c2c(O)c(O)cc(O)c21 | nt | i | nt | nt | i | nt
CCOP(=O)(OCC)c1nc(-c2ccc(Br)cc2)oc1N1CCCCC1 | 10µM | i | i | i | i | i
COc1ccccc1-c1nnc(Nc2nc3c(OC)cccc3s2)o1 | ? | i | 45 | ? | i | i
CC(C)C(NC(=O)c1ccc(S(=O)(=O)N2CCOCC2)cc1)c1nc2ccccc2[nH]1 (stereo not drawn) | i | i | i | 13.1µM | i | i
O=S(=O)(c1ccc(-c2csc(-c3cccnc3)n2)cc1)N1CCCC1 | ? | i | i | i | i | i
Cc1cc(N2CCN(S(=O)(=O)c3ccc4ccccc4c3)CC2)n2ncnc2n1 | ? | i | i | i[5.75 µM] | i | i
Cc1ccc(SCCNC(=S)Nc2ccc(C)c(C)c2)cc1 | ? | i | i | i | i | i
O=C(NC(=S)Nc1cccnc1)c1cc2ccccc2o1 | i | i | 56.6 | i | i[2.32 µM] | 45.5
Cc1onc(-c2ccccc2Cl)c1C(=O)O/N=C(\N)c1ccc([N+](=O)[O-])o1 | 3.7µM | i | i | 15µM | i | i
Cc1ccc(C(=O)COc2cc(C)nc3nncn23)cc1 | i | i | i | i | i | i
CCOc1cc(C=C(C#N)C#N)ccc1Oc1ccc([N+](=O)[O-])cn1 | i | i | i | i | i | i
O=C(CN(Cc1ccccc1)S(=O)(=O)c1ccc2c(c1)OCCO2)Nc1ccc2c(c1)OCCO2 | ? | i | 36 | i | i | 28
O=C(NC(=S)Nc1ncccn1)c1ccc(F)cc1 | i | i | 70 | i | i | 49
CCOC(=O)C1(Cc2ccccc2C)CCCN(Cc2cn(C)nc2C)C1 (stereo not drawn) | i | i | i | i | i | i
CCCCNC(=O)Cn1c(=O)oc2cc(S(=O)(=O)N3CC(C)CC(C)C3)ccc21 (stereo not drawn) | nt | i | i | 6.6µM | i | i
COc1ccc(S(=O)(=O)N2Cc3ccccc3CC2C(=O)Nc2ccc3c(c2)OCO3)cc1 (stereo not drawn) | ? | i | i | ? | i | 47
Cc1ccc(N(Cc2ccccc2)C(=O)c2cccc(S(=O)(=O)N3CCOCC3)c2)cc1 | 10µM | i | nt | 10µM | i | nt
Cc1cc2c(cc1C)C(=O)C(Br)=C(N)C2=O | nt | nt | nt | nt | i | nt
c1ccc(-c2cccc(-c3ccccn3)n2)nc1 | 1.5µM | i | 91 | i | i | 31
NC(=O)c1ncn([C@@H]2O[C@H](CNCc3cccc(OC4CCCC4)c3)[C@@H](O)[C@H]2O)n1 | nt | nt | nt | nt | i | nt
Cc1cccc(OCC(=O)Oc2ccc(Cl)cc2)c1 | nt | nt | nt | nt | i | nt
CCCCN(CCCC)CCNC(=O)Cc1nc2c(c(=O)[nH]c(=O)n2C)n1C | i | i | i | nt | nt | i
SMILES | Pf growth 48h | SARS PLP yeast | Shiga toxin inh | Pf growth 96h | AMA1-RON2 inh | CHX counter
O=C(O)c1ccccc1-c1c2ccc(=O)cc-2oc2cc(O)ccc12 | i | nt | i | i | nt | i
CCCN(C1CCS(=O)(=O)C1)S(=O)(=O)c1ccc(F)cc1 (stereo not drawn) | i | nt | nt | i | i | nt
Cc1cc(C)n(-c2nc3ccccc3c(=O)n2OCC(C)C)n1 | i | i | i | i | i | i
CC(=O)c1ccc(NC(=O)Nc2ccc(Cl)cc2)cc1 | nt | i | 104.6 | ? | i | 34.2
N/C(=N\OC(=O)c1cccc(F)c1)c1ccccc1 | i | i | 92.5 | ? | i | 88.3
O=C(C[C@@H]1C/C=C/CCCC(=O)O[C@H](c2ccccc2)CNC1=O)N[C@H](CO)Cc1ccccc1 | nt | i | nt | nt | i | nt
CSCCC(c1nnnn1C1CCCC1)N1CCN(C/C=C/c2ccccc2)CC1 (stereo not drawn) | nt | nt | nt | nt | i | nt
COc1ccc(/C(N)=N/OC(=O)Cc2ccccc2[N+](=O)[O-])cc1 | i | i | i | 13.1µM | i | 30.6
COc1cc(/C=N/OCC(=O)Nc2cc(C)on2)ccc1OCc1ccccc1 | ? | i | 104.1 | i | i | 17.7
CCOC(=O)CSc1nc(C)c2ccccc2n1 | i | i | i | nt | i | 11.4
O=C(C[n+]1cc(-c2ccc(F)cc2)n2c1CCC2)Nc1nc(-c2ccccc2)cs1 | ? | i | i | ? | i[2.32 µM] | i
C[C@H]1COC2=C1C(=O)C(=O)c1c2ccc2c1CCCC2(C)C | ? | i | 58.9 | ? | 28.2µM | 25.7
NC1=C(Br)C(=O)c2ccccc2C1=O | 2.62µM | i | 81.1 | 1.04µM | i | 31.4
Cc1cc(C)nc(OC(=O)c2ccc(Cl)cc2Cl)n1 | i | i | i | i | nt | 17.2
CCOC(=O)c1nc2cc3n(c(CC(C)C)c-2c1C)CC(C)=C3C | 1.2µM | i | i | 3.3µM | i | i
COC(=O)CSc1nc(C(C)C)nc2ccccc12 | i | i | i | i | i | i
O=c1c2cc(Cl)ccc2[nH]c(=S)n1Cc1ccco1 | i | i | i | ? | i | i
COc1ccc(C(=O)NC(=O)NC2(C(Cl)(Cl)Cl)OCCO2)cc1 | i | i | 76 | i | i | 51
CCOc1cc(/C=N/NS(=O)(=O)c2ccc(OC)cc2)ccc1OCCN1CCOCC1 | i | i | i | 5.22µM | i | i
COC(=O)c1sc(N/N=C/c2ccc(C(C)C)cc2)nc1C | 9.28µM | i | 53.0 | ? | i | i
O=C(Cn1cnc2ccccc21)N/N=C/C(Br)=C/c1ccccc1 | i | i | i | ? | i | i
Cc1ccc2nc(-c3ccc(NS(=O)(=O)c4ccccc4)cc3)sc2c1 | i | i | + | i | i | 29
Nc1ccc(O)c2c1C(=O)c1ccccc1C2=O | i | i | 36.1 | i | 7.08µM | 22.1
CCOc1cc(NC(=S)Nc2ccccc2)c(OCC)cc1NC(=O)c1ccccc1 | ? | i | i | 8.3µM | i | i
COc1ccc(C(=O)O/N=C(\N)Cc2cccs2)cc1OC | ? | i | i | i | i | i
CC(C)NCC(O)c1ccc(N)c(C#N)c1 (stereo not drawn) | i | nt | nt | 12µM | nt | nt
O=C(CNC(=O)c1ccco1)NCc1ccc2c(c1)OCO2 | nt | i | nt | nt | i | nt
CC(=O)c1c(C)oc2ccc(N(C(=O)C3CCCCC3)S(=O)(=O)c3cc([N+](=O)[O-])ccc3C)cc12 | i | i | i | 3.7µM | i | i
COc1ccc(CNC(=O)CCS(=O)(=O)c2ccc3c(c2)oc(=O)n3C)cc1 | i | i | i | 8.3µM | i | i

Assay outcomes: PubChem, National Center for Advancing Translational Sciences (NCATS)
